# Laboratory results taken from PubChem BioAssay (NCATS).
# Results filed as inconclusive are left out. Unmarked numbers belong to inactive results. Calls follow the shape of the dose curve; as a rule, active = well fitted activation curve with a large enough effect; inconclusive = small, poorly fitted or top-dose-only effect; inactive = no such curve, though single readings can be large or run the other way.
# Experiment: qHTS for Activators of Parkin Expression: LOPAC Validation Assay (FLuc Reporter) (AID 720573;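 also: 0% = DMSO and 100% = positive control compounds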)
# Conditions: Cell line, PRKN promoter firefly luciferase reporter; series mostly up to 46.1 µM; activation: at the top concentration
# Source text: Parkin is an E3 ubiquitin ligase localized in the cytosol of cells expressed in many tissues, including brain, skeletal muscle, heart and liver tissues. One hour after stress induction by mitochondrial uncouplers (which mimic mitochondria damage by decreasing the mitochondrial inner membrane electrochemical gradient that is used to produce ATP), Parkin translocates from the cytosol to mitochondria in many cultured cell types, including neurons and HeLa cells. Administration of other mitochondrial poisons, such as Paraquat and azide in cells lacking mitochondrial DNA (mtDNA), induces Parkin translocation to mitochondria. […] It was proposed that Parkin (together with Pink1) mediates a mitochondrial quality control pathway to maintain organelle population fidelity by removing damaged mitochondria. Understanding the normal physiologic role of Parkin (and Pink1) may uncover novel treatment strategies for sporadic Parkinson's disease patients with mutation in these genes.
# A cell based qHTS in 1536 well format was developed assess modulation of Parkin expression using a neuronal cell line that stably expresses a stably expresses a luminescent coincidence reporter (FLuc and NLuc reporters) behind the Parkin promoter. The LOPAC library is used to validate the assay for quantitative high-throughput screening. The data herein reports the signal from the FLuc reporter. An increase in this signal = activation of Parkin expression. For this assay , a positive control normalized signal increase corresponding to a high quality qHTS curve class in both luminescent channels is the desired outcome for this assay.
# NIH Chemical Genomics Center [NCGC]
# NIH Molecular Libraries Probe Centers Network [MLPCN]
# Assay Submitter (PI): Richard Youle, National Institute of Neurological Disorders and Strokes (NINDS), NIH
# [1] Narendra, D., et al., Parkin is recruited selectively to impaired mitochondria and promotes their autophagy. J Cell Biol, 2008. 183(5): p. 795-803.
# [2] Suen, D.F., et al., Parkin overexpression selects against a deleterious mtDNA mutation in heteroplasmic cybrid cells. Proc Natl Acad Sci U S A, 2010. […] 11835-40.
# [3] Cheng K, Inglese J. A coincedence reporter-gene system for high-throughput screening. Nat Methods. 2012: 9(10);937
# Five microliters (1,500 cells/well) of the Parkin coincidence reporter cells were seeded to 1536 well assay plates (Greiner Catalog # 789173-F) and incubated at 37 C, 5% CO2 for 24 hours. Compounds (23 nL) were pinned using the Kalypsys robotic system equipped with 1536 pin head adaptor in 7-point dose response. The assay plates were incubated for additional 24 hr at 37 C, 5% CO2 followed by a volume reduction in each well to 2 uL using an automated plate washer/aspirator. Following the volume reduction,2 uL of FLuc detection reagent and plates were incubated for 10 minutes at room temperature. The FLuc luminescence signal was obtained using the PerkinElmer ViewLux plate imager and then 2 uL of NanoLuc detection reagent was added to the plates. After another 10 minute incubation, NanoLuc signal was obtained using the PerkinElmer ViewLux plate imager as before. Data from each channel was normalized to DMSO (neutral control) and the positive control compounds (100%).
row,Compound,activation [%]
1,OC[C@H]1O[C@@H](n2cnc3cncnc32)[C@H](O)[C@@H]1O,-2.9
2,C#CCn1c(=O)c2c(ncn2C)n(C)c1=O,15.4
3,C=CCn1c(=O)c2c(nc(-c3ccc(S(=O)(=O)O)cc3)n2C)n(C)c1=O,6.2
4,O=c1[nH]c2cc(Cl)ccc2c(O)c1-c1ccc(Oc2ccccc2)cc1,3.15
5,Oc1cc2c(cc1O)C(c1ccccc1)CNCC2 (stereo not given),-6.58
6,NC(=O)CNCCC(c1ccccc1)c1ccccc1,-2.23
7,NC(N)=N[C@@H](CCC(=O)O)C(=O)O,-3.85
8,Nc1ccc(N2C(=O)c3ccccc3C2=O)c(Cl)c1,-12.2
9,N=C(N)c1ccccc1,-10.5
10,CC1C(=O)N(C)C(=O)c2nc[nH]c21 (stereo not given),-4.63
11,N[C@H](C(=O)O)[C@H](Cc1ccccc1)C(=O)O,-2.28
12,NCC(O)C1CCCCCCC1 (stereo not given),-7.08
13,N=C(N)SCCc1cnc[nH]1,-8.13
14,Cc1nc(N=Nc2ccc(S(=O)(=O)O)cc2S(=O)(=O)O)c(COP(=O)(O)O)c(C=O)c1O,23.9
15,CN1CCCC1CCOC(C)(c1ccccc1)c1ccc(Cl)cc1 (stereo not given),-6.36
16,NC[C@@H]1O[C@H](c2ccccc2)Cc2c1ccc(O)c2O,1.05
17,N[C@H](C(=O)O)[C@H](O)C(=O)O,-2.77
18,Cn1c(=O)c2[nH]c(-c3ccc(S(=O)(=O)O)cc3)nc2n(C)c1=O,-8.52
19,CCCc1c(OCCCOc2ccc(OCC(=O)O)cc2)ccc(C(C)=O)c1O,-6.23
20,O=C1OC(=O)C2C3CCC(O3)C12 (stereo not given),7.1

row,Compound,activation [%]
1,O[Si](CCCN1CCCCC1)(c1ccc(F)cc1)C1CCCCC1 (stereo not given),-4.21
2,NC(N)=NC(N)=Nc1cccc(Cl)c1,-5.73
3,C=C1C[C@@]23CC[C@H]4[C@@](C)(CCC[C@@]4(C)C(=O)O)[C@@H]2CC[C@]1(O)C3,-9.59
4,O=C(c1ccc2c(c1)OCCO2)N1CCCCC1,-2.59
5,NCCCCN=C(N)N,-2.98
6,Fc1ccc(CN(C2=NCCN2)c2c(Cl)cccc2Cl)cc1,-10.6
7,NC1(C(=O)O)CCCCC1,-9.16
8,Cc1nc(N=Nc2cc(S(=O)(=O)O)c3cc([N+](=O)[O-])cc(S(=O)(=O)O)c3c2)c(COP(=O)(O)O)c(C=O)c1O,-5.83
9,CN1CC(O)C(O)C(O)C1CO (stereo not given),-1.06
10,Oc1cc(O)c2c(c1)O[C@H](c1ccc(O)c(O)c1)[C@@H](O)C2,-4.32
11,CCCCCCCC/C=C\CCCCCCCC(=O)NCCc1ccc(O)c(O)c1,-24.4
12,NC/C=C\C(=O)O,6.72
13,OC[C@H]1O[C@H](n2cnc3c(N[C@H]4CCC[C@@H]4O)ncnc32)[C@H](O)[C@@H]1O,-2.32
14,CC1CCN=C(N)S1 (stereo not given),-5.19
15,O=C(O)CCC/C=C\C[C@@H]1[C@@H](/C=C/[C@H](O)C2Cc3ccccc3C2)[C@@H](F)C[C@@H]1O,-12
16,c1ccc(CN2CCC3(CCCc4ccccc43)CC2)cc1,-15.6
17,O=c1cc(-c2ccccc2)[nH]c2nc(Cl)ccc12,-6.87
18,CCCC(=O)NCCc1c2n(c3ccc(OC)cc13)CCCc1ccccc1-2,-3.1
19,COc1cc(C(O)CO)ccc1O (stereo not given),-6.26
20,C=CC[C@H](N)C(=O)O,8.91
